Bioassay records: PubChem BioAssay, National Center for Advancing Translational Sciences (NCATS)
Pf Dd2 growth: Plasmodium falciparum Dd2 growth inhibition; 120,000 tested, 4.3% active; P. falciparum Dd2 growth, SYBR Green, 72 h; Potency, µM (doses to about 28.9 µM), inactives show top-dose activity, negative = inhibition, usual class: inhibitors; active = well fitted inhibition curve with a large enough effect;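 also: plate controls were DMSO vehicle for no effect and reference drug for full effect; nearly all actives have a fitted effect of over 65% in size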
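Readout: SYBR Green fluorescence, 485 nm excitation, 535 nm emission, after ~16 h lysis at 37C. Before that, Dd2-infected red cells (2.5% hematocrit) grew 72 h with compound, 29 uM top final concentration.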
The depositor's hits bear a star; i = inactive; [ ] = remark or other dose. The entries come from a sample that favours hits as a whole. Potency is read from the fitted curve at half-maximal effect.

SMILES	Pf Dd2 growth
CCn1cc(S(=O)(=O)N2CCC3(CCC3OC)CC2)cn1 (stereo not given)	-6%
CCCN1C(=O)c2[nH]nc(-c3ccc(F)cc3)c2C1c1ccc(O)c(OCC)c1 (stereo not given)	i
CC1=C(C(=O)Nc2ccc(C)cc2C)C(c2ccc(Cl)cc2)n2nc(C(=O)OC(C)C)nc2N1 (stereo not given)	-5%
CCOC(=O)C1(Cc2ccc(F)cc2)CCCN(C(=O)c2ccco2)C1 (stereo not given)	i
COc1cc(OC)c(NC(=O)c2ccc3c(c2)N(Cc2ccc(C)cc2)CCS3)cc1Cl	11µM*
COc1ccc(-c2nccc3c(=O)cc(N(C)C)oc23)cn1	14%[44.1 µM]
Cc1noc(C)c1CC(=O)NCCc1noc(-c2ccccc2)n1	-7%
CC(C)(C)OC(=O)N1CCC(c2c(C(=O)N3CCC(c4ccccc4)C3)cnn2-c2cccc(Cl)c2)CC1 (stereo not given)	3.5µM*
COc1ccc(-c2cn3c(n2)CO[C@@H](CNC(=O)c2ccccc2OC)C3)cc1	i
COCCC(=O)N1CCC2(CC1)CC(N(Cc1ccccc1)C1CC1)CCO2 (stereo not given)	i
Cc1ccc(Cn2c(=O)n(-c3ccccc3)c(=O)c3ccc(C(=O)NCc4ccco4)cc32)cc1	-16%
CCOCCn1c(=O)[nH]c2cc(C(=O)NCCn3cnnc3)ccc21	-3%
COC1CCC12CCN(C(=O)c1ccc3cc[nH]c3c1)CC2 (stereo not given)	-19%
CCCn1nccc1S(=O)(=O)N1CCc2nc(-c3ccccc3)[nH]c2C1	-22%
COc1cncc([C@@H](NC(=O)c2cccc(-n3cccn3)c2)C2CC(O)C2)c1 (stereo not given in full)	5%
COc1ccc(C(=O)Nc2noc3ccccc23)cc1	6%
Cc1cccc(NC(=O)N2CC(=O)Nc3sc4c(c3C2c2ccccc2)CCCC4)c1C (stereo not given)	11µM*
CC1CCCN1C(=O)c1cc(-c2cnn(C(C)C)c2)nc2cc(F)ccc12 (stereo not given)	-15%
CN(C)C(=O)CN1CCCC(N2CCN(c3cccc(C(F)(F)F)c3)CC2)C1 (stereo not given)	-9%
CCNC(=O)CC1=C2CCCCC2N(C)C1=O (stereo not given)	-17%
O=C(NC[C@H]1O[C@H](Cc2cc(-c3ccccn3)on2)CC[C@@H]1O)Nc1ccccc1	-20%[44.1 µM]
O=C(NCc1ccc2c(c1)OCO2)c1nc(-c2cccnc2)c2cnccn12	i
Cc1cccc(Cn2c(SCc3ccc(C(=O)NC4CCCCC4)cc3)nc3cccnc32)c1	10µM*
CC(C)c1noc(CC2CCN(C(=O)c3ccc(N(C)C)cc3)CC2)n1	0%
CC(C)(C)CC(=O)N1CCn2c(nnc2[C@@H]2C[C@@H](O)CN2Cc2ccccc2)C1	i
SMILES	Pf Dd2 growth
NS(=O)(=O)c1ccc(F)c(C(=O)NC2CCc3[nH]ncc3C2)c1 (stereo not given)	-12%
COc1ccc(CNC(=O)C[C@@H]2c3nc(NC(=O)c4cccs4)sc3C[C@@H]3[C@](C)(CO)[C@H](O)CC[C@]32C)cc1	4µM*
COc1cccc(C(=O)N2C(C(=O)NC(C)C)COC23CCN(C(=O)c2ccccc2F)CC3)c1 (stereo not given)	-14%
O=C(NCCCc1nc2ccc(Cl)cc2[nH]1)[C@H]1CCC[C@@H](O)C1	6%
Cc1ccccc1-n1cc(-c2ccnc(NC(C)Cc3ccncc3)n2)cn1 (stereo not given)	8.9µM*
Cc1ccc(CNC(=O)N2CCCC(CN3CCCC3)CC2)cc1 (stereo not given)	4.5µM*
CCOc1ccc(NC(=O)NCc2c(-n3cccc3)sc3c2CCCC3)cc1	30%
COc1ccc(-c2cc3c(cn2)CN(Cc2cccnc2)CCN3)cc1OC	0%[44.1 µM]
O=C(C1CCCC1)N1Cc2ccccc2CC2(CCN(CC3CCOCC3)C2)C1 (stereo not given)	7.1µM*
COc1ccc(C)cc1-c1ccc(COc2ccc3c(cnn3CCC(=O)O)c2)cc1	i
N#Cc1cccc(C(=O)N2CCCN(S(=O)(=O)c3ccccc3)CCC(=O)NCC2)c1	9%
Cc1noc(-c2ccc(OC3CN(S(=O)(=O)c4c(C)nn(C)c4C)C3)cc2)n1	i[5.79 µM]
CCCCNC(=O)C1CCc2sc(C(=O)N3CCOCC3)cc2C1 (stereo not given)	-2%
Cc1c(CN(C)c2cc(C3CC(O)C3)nc(N)n2)[nH]c2ccccc12 (stereo not given)	-16%
COc1cccc(CC(=O)N2CCCn3nc(C)c(-c4ccccc4-c4ccccc4)c32)c1	10µM*
CO[C@H]1C(=O)N(C(C)C)[C@H]1C1CCN(Cc2cccc(C#N)c2)CC1	10µM*
CCOc1ccccc1NC(=O)c1c(NCc2sccc2C)sc2c1CCCCC2	13µM*
Cc1ccc(S(=O)(=O)c2cn(C)c3cc(N4CCCCC4)c(F)cc3c2=O)cc1	-27%
CCN(Cc1ccncc1)C(=O)CC1=C2CCCCC2N(C)C1=O (stereo not given)	-1%
COc1ccc(-c2cn3c(n2)CO[C@@H](CNS(C)(=O)=O)C3)cc1	i
C[C@]1(CO)[C@H]2Cc3sc(NC(=O)c4ccco4)nc3[C@@H](CC(=O)Nc3ccccc3)[C@]2(C)CC[C@H]1O	7.1µM*
COc1cccc(CN2CCCC(NC(=O)Nc3ccccc3OC)C2)c1 (stereo not given)	-23%
CC(C)CN(CC1CN(C(=O)NCc2ccccc2)CCO1)C(=O)c1ccc2c(c1)OCO2 (stereo not given)	-4%
COC[C@@H]1CN(Cc2cnn(C)c2)C[C@H]1c1ccncc1	11%
CNC(=O)[C@@H](C1CCCCC1)N1CCC[C@H]1C(=O)N1CCC1	28%[44.1 µM]
SMILES	Pf Dd2 growth
CCCCCNC(=O)Cc1csc2nc(C)c(-c3cc(C)n(-c4cccc(C)c4)n3)c(=O)n12	-16%
O=C(c1n[nH]c2ccccc12)N1CCC(c2nc(C3CCOCC3)no2)C1 (stereo not given)	i
COc1ccc(NC(=O)O[C@@H]2CO[C@H]3[C@@H]2OC[C@@H]3NC(=O)Nc2cccc(C(F)(F)F)c2)cc1	-25%
CN1C(=O)CCC2(CNC(=O)c3ccccc3)CCC=C12 (stereo not given)	11%
COc1cccc(C(=O)Nc2nc(-c3ccc(Br)cc3)ns2)c1	11%
COC(=O)c1ccc(Cn2c(SCc3ccccc3)nc3ccncc32)cc1	-28%
COCCS(=O)(=O)c1ncc(CN(C)C(C)c2ccon2)n1Cc1ccccc1 (stereo not given)	-4%
CCOCCCNC(=O)N1CCOc2ccc(CN(CC)CC)cc2C1	i
Clc1ccc(-c2cnc([C@@H]3COCCN3C3CCCCC3)[nH]2)cc1	-27%[44.1 µM]
CCCN1CCC2(CCN(C(=O)c3ccccc3)CC2)Oc2ccccc21	i
Cc1occc1C(=O)N1C[C@@H](CO)[C@H](c2nc(C3CC3)no2)C1	-2%
CCOc1ccc(Nc2oc(/C=C/c3ccc(OC)c(OC)c3)nc2C#N)cc1	i
CC(C)N1C[C@H](O)C[C@H]1c1nnc2n1CCN(C(=O)C1CCC1)CC2	-9%
Cc1cc(C(=O)N2CCC(c3nc(C4CCOCC4)no3)CC2)n(C)n1	33%
COc1cccc(-c2cc(C3CCN(C(=O)Nc4ccccc4F)CC3)[nH]n2)c1	-4%
CN(C)c1ccc(C(=O)NC2CCN(c3cn[nH]c(=O)c3)CC2)cc1	i
Cc1cccc(OCc2ccc(-c3nc(C#N)c(NCc4cccnc4)o3)o2)c1	7.9µM*
COc1cc(-c2noc(CN3CCN(c4ccccc4)CC3)n2)cc(OC)c1OC	14%
